Experimental data: PubChem BioAssay (EPA / NIEHS)
Activity calls are given as the source filed them. Rule for the calls: active = hit-call score of the fitted dose curve at least 0.9, where 1 is the maximum; inactive = score below 0.9.

Assay: CCTE_Simmons_MITO_inhib_resp_rate: CCTE's HepG2 Seahorse XF Respirometric Screening Assay at Inhibited Respiratory State [full ETC block], Simmons Lab (AID 2284006)
Settings: actives raise or lower the signal
Method: CCTE_Simmons_MITO is cell-based, respirometric assay using HepG2 cells and a Seahorse XF Analyzer to measure oxygen consumption rates over four temporal phases spanning a total of 72 minutes: pre-injection (pre-treatment), basal (following test compound injection), maximal (following FCCP uncoupler injection), and inhibited (following rotenone/antimycin A injection)CCTE_Simmons_MITO_inhib_resp_rate is one of 4 assay components calculated from the CCTE_Simmons_MITO assay. It is designed to make measurements of inhibited respiration using a form of respirometric reporter, as detected with […] signals by Seahorse XF96 technology. Data from the assay component CCTE_Simmons_MITO_inhib_resp_rate was analyzed at the endpoint, CCTE_Simmons_MITO_inhib_resp_rate_OCR, with bidirectional fitting relative to DMSO as the negative control and baseline of activity. Using a type of respirometric reporter, measures of inhibited respiration for gain or loss-of-signal activity can be used to understand cellular oxygen consumption as it relates to cellular respiration. To generalize the intended target to other relatable targets, this assay endpoint is annotated to the mitochondria intended target family, where the subfamily is respiration.
Test chemicals were administered as a titrated series of 7 concentrations from 125 nM up to 100 uM [final] prior to kinetic endpoint detection at 6 minute intervals [3 min mix followed by 3 minutes measure] for 72 minutes. Three biological replicates of technical singles were run for every chemical concentration tested. Dimethylsulfoxide [DMSO] was used as the vehicle control. The electron transport chain inhibitor fenpyroximate was used as the positive control for decreased basal respiration and was administered as a titrated series of 6 concentrations from 250 nM up to 2.75 uM [final] with technical triplicates for the top concentration only. The uncoupler 2,4-dintirophenol was used as the positive control for increased basal respiration and was administered as a titrated series of 6 concentrations from 938 nM up to 40 uM [final] with technical triplicates for the top concentration only. A Seahorse XF Analzyer is required to measure the response.

Row | SMILES | outcome | AC50
1 | O=C(O)c1cc(Oc2ccc(C(F)(F)F)cc2Cl)ccc1[N+](=O)[O-] | inactive | –
2 | CCCOCC(=Nc1ccc(Cl)cc1C(F)(F)F)n1ccnc1 | inactive | –
3 | CC[C@H](C)[C@H]1O[C@]2(C=C[C@@H]1C)C[C@@H]1C[C@@H](C/C=C(\C)[C@@H](O[C@H]3C[C@H](OC)[C@@H](O[C@H]4C[C@H](OC)[C@@H](NC)[C@H](C)O4)[C@H](C)O3)[C@@H](C)/C=C/C=C3\CO[C@@H]4[C@H](O)C(C)=C[C@@H](C(=O)O1)[C@]34O)O2 | – | 84.7 µM (active)
4 | C[Si](Cn1cncn1)(c1ccc(F)cc1)c1ccc(F)cc1 | inactive | –
5 | C=C(C)[C@H]1Cc2c(ccc3c2O[C@@H]2COc4cc(OC)c(OC)cc4[C@@H]2C3=O)O1 | – | 0.0842 µM (active)
6 | CCc1cccc(C)c1N(C(=O)CCl)C(C)COC (stereo not drawn) | inactive | –
7 | CC(C)=CC1C(C(=O)OCN2C(=O)C3=C(CCCC3)C2=O)C1(C)C (stereo not drawn) | inactive | –
8 | CSC1=N[C@@](C)(c2ccccc2)C(=O)N1Nc1ccccc1 | inactive | –
9 | CCCCOC(=O)[C@@H](C)Oc1ccc(Oc2ccc(C#N)cc2F)cc1 | inactive | –
10 | CC1(C(=O)Nc2ccc(O)c(Cl)c2Cl)CCCCC1 | inactive | –
11 | CC(COc1ccc(Oc2ccccc2)cc1)Oc1ccccn1 (stereo not drawn) | inactive | –
12 | N#CSCSC#N | inactive | –
13 | CON=C(C(=O)OC)c1ccccc1CON=C(C)c1cccc(C(F)(F)F)c1 | – | 14.8 µM (active)
14 | CCc1cccc(CC)c1N(COC)C(=O)CCl | inactive | –
15 | C#CCC1=C(C)C(OC(=O)C2C(C=C(C)C)C2(C)C)CC1=O (stereo not drawn) | inactive | –
16 | COP(=O)(OC)OC(Br)C(Cl)(Cl)Br (stereo not drawn) | inactive | –
17 | CCOP(=O)(NC(C)C)Oc1ccc(SC)c(C)c1 (stereo not drawn) | inactive | –
18 | CC(C1CC1)C(O)(Cn1cncn1)c1ccc(Cl)cc1 (stereo not drawn) | inactive | –
19 | CCC(=O)Nc1ccc(Cl)c(Cl)c1 | inactive | –
20 | CCCSP(=O)(OCC)Oc1ccc(Br)cc1Cl (stereo not drawn) | inactive | –
21 | CCOP(=S)(OCC)SCCSCC | inactive | –
22 | CN(C)[C@@H]1C(=O)C(C(N)=O)=C(O)[C@@]2(O)C(=O)C3=C(O)c4c(O)cccc4[C@@](C)(O)[C@H]3[C@H](O)[C@@H]12 | inactive | –
23 | CCOP(=S)(Oc1cnc(C(C)(C)C)nc1)OC(C)C (stereo not drawn) | inactive | –
24 | CCC(CC)Nc1c([N+](=O)[O-])cc(C)c(C)c1[N+](=O)[O-] | inactive | –
25 | O=[N+]([O-])c1cc(C(F)(F)F)c(Cl)c([N+](=O)[O-])c1Nc1ncc(C(F)(F)F)cc1Cl | inactive | –
26 | CC(C)N(C(=O)SCC(Cl)=C(Cl)Cl)C(C)C | inactive | –
27 | CCCSP(=O)(OCC)SCCC | inactive | –
28 | FC(F)C(F)(F)OCC(Cn1cncn1)c1ccc(Cl)cc1Cl (stereo not drawn) | inactive | –
